Hits are enriched below; roughly 2.3% of the tested compounds scored in any of these assays.
M1 ag parental: counter-screen for M1 agonists: effect in parental CHO-K1 cells; AID 602248, 2012; Fluo-8 calcium fluorescence; scaled to maximal ATP response, vehicle zero; activation, % at 3 µM; actives 0.48% (n = 360,000); in the data active means activation above about 15%;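 further: untransfected CHO-K1 host cells lacking M1 receptor as counterscreen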
CHO-K1 Ca antag: counter-screen for M1 antagonists: effect in parental CHO-K1 cells; ATP-induced calcium, Fluo-8 fluorescence; inhibition, % at 3 µM; actives 0.6% (n = 360,000);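 active means inhibition above a per-plate cutoff, the plate's mean sample inhibition plus 3 SD, cut at about 24% in these data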
M1 PAM parental: nonselective calcium activators in parental CHO-K1 cells, primary screen, counter-screen for M1 PAM project, cell-based, Fluo-8 calcium fluorescence, full deck, 1536-well; ATP EC20; 0% at ATP EC20, 100% at ATP max; activation, % at 3 µM; actives 0.02% (n = 360,000); AID 602247, 2012;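 active means activation above the run cutoff, the mean activation of all test compounds plus 3 SD, cut at about 40% in these data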;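 further: peak over basal fluorescence ratio in a 140 s read after ATP addition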
M1 ag: human M1 muscarinic receptor agonists, primary screen, Fluo-8 calcium fluorescence, CHO-K1 cells, HTS. Muscarinic acetylcholine receptor M1 (Homo sapiens), P11229. CHO-K1 hM1, agonist mode; 0% DMSO, 100% acetylcholine EC100. activation, % at 3 µM. actives 0.33% (n = 360,000);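 active means activation above the run's mean compound activation plus 3 SD, cut at about 16% in these data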;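 further: peak over basal fluorescence ratio within a 140 s kinetic read after compound addition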
Target sequence (P11229 whole entry, looked up): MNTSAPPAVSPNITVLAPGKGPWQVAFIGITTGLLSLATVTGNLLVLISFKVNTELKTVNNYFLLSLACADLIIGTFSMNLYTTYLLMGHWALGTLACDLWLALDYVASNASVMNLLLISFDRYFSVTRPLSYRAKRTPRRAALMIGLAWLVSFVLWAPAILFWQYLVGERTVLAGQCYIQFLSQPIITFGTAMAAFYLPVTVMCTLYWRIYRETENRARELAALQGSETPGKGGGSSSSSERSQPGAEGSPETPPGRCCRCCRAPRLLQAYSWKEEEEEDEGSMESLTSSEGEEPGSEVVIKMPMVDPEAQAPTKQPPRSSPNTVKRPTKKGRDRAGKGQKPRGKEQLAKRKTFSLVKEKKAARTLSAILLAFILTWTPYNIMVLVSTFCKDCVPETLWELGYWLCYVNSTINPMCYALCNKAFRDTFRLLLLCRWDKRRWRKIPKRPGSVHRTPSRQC
CHRM1 antagonist: human M1 muscarinic receptor antagonists, primary screen, CHO-K1 cells, Fluo-8 calcium fluorescence, 1536-well; Muscarinic acetylcholine receptor M1 (Homo sapiens), P11229; CHO-K1 hM1, ACh EC80 antagonist; inhibition, % at 3 µM; actives 1.3% (n = 360,000); AID 588852, 2011;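 active means percent inhibition above its own plate's cutoff, namely the mean of that plate's compound wells plus 3 SD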;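 further: peak over basal fluorescence ratio during 140 s after agonist addition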
M1 PAM: human M1 muscarinic receptor positive allosteric modulators, primary screen, CHO-K1 cells, Fluo-8 calcium fluorescence, 1536-well; Muscarinic acetylcholine receptor M1 (Homo sapiens), P11229; AID 588819, 2011; actives 0.088% (n = 360,000); activation, % at 3 µM; CHO-K1 hM1, ACh EC20; 0% = ACh EC20, 100% = maximal ACh; in the data active means activation above about 19%, passing the limit was not always enough
A number is an active result; n = inactive; x = no result given.

SMILES	M1 ag parental	CHO-K1 Ca antag	M1 PAM parental	M1 ag	CHRM1 antagonist	M1 PAM
O=[N+]([O-])c1cccc(C(O)C23CN4CN(CN(C4)C2)C3)c1 (centres undefined)	n	n	n	n	n	n
COC(=O)c1c(Sc2ccccc2)c2ccccc2n1C	n	n	n	35.0	n	n
Cc1ccc(Cc2c(C)nc3nc(SCC(=O)NCCCN4CCOCC4)nn3c2C)cc1	n	n	n	n	n	n
O=C(O)c1ccc2c(c1)S(=O)(=O)c1cc(Cl)ccc1C2=O	n	n	n	n	n	n
C=CCNC(=O)c1oc2ccc(S(=O)(=O)N3CCC4(CC3)OCCO4)cc2c1C	n	n	n	n	n	n
O=S(=O)(NC(=S)c1ccccc1)c1ccc(F)cc1	n	n	n	n	n	n
Cc1nn(C(=O)c2cccc([N+](=O)[O-])c2)c(C)c1Sc1ccccc1	n	26	n	n	n	n
COc1ccc(C(C(=O)NC2CCCCC2)N(Cc2ccco2)C(=O)c2snc(C(N)=O)c2N)cc1 (centres undefined)	n	n	n	n	25	n
CC(=O)c1cccc(NC(=O)C(C)OC(=O)c2cccc(S(=O)(=O)N3CCN(C)CC3)c2)c1 (centres undefined)	n	n	n	67.6	70.8	n
CCCOc1ccc(C=Nc2ccc(OC)c(S(=O)(=O)N3CCOCC3)c2)c(O)c1	n	n	n	n	n	n
CCCN(Cc1ccc(N(CC)CC)cc1)CC1CC1	n	n	n	n	52	n
COc1ccc(C(c2nnnn2-c2ccc(OC)cc2)N2CCN(C/C=C/c3ccccc3)CC2)cc1 (centres undefined)	n	n	n	n	74	n
CN1C2CCC1CC(NC(=O)CSc1ccc(Cl)cc1)C2 (centres undefined)	n	n	n	n	53	n
CCCc1ncc(C(O)c2cccc3ccccc23)n1C (centres undefined)	n	n	n	n	n	n
CC1CN(C(=O)c2ccc(NS(=O)(=O)c3ccc(C(C)(C)C)cc3)cc2)CC(C)O1 (centres undefined)	25	n	n	39	n	n
O=C(Nc1ccccc1)C(Cc1cccs1)c1nn[nH]n1 (centres undefined)	n	n	n	n	n	n
CCOC(=O)C1CCCN(C(=S)Nc2ccc(F)cc2)C1 (centres undefined)	n	n	n	79	69	n
COc1c(O)cc2c(c1O)C1OC(CO)C(O)C(O)C1OC2=O (centres undefined)	n	28	n	48	n	n
CC(C[N+](C)(C)C)OC(=O)C1(c2ccccc2)CCCC1 (centres undefined)	n	n	n	n	93	n
COc1cnn(-c2ccc(C)cc2)c(=O)c1Cl	n	25	n	n	n	n
COCc1cc(C)nc2sc3c(=O)n(Cc4ccco4)nnc3c12	n	25.9	n	n	n	n
COC(=O)[C@]12CCCCC=C1N(Cc1ccco1)C(=O)[C@H](CC(=O)NCc1ccccc1)C2	n	n	n	x	x	x
Cc1ccc(C(=O)NC(=S)NNC(=O)c2ccc([N+](=O)[O-])cc2)cc1	n	n	n	n	n	n
O=C(Nc1cccc(Cl)c1)Nc1csc([N+](=O)[O-])c1	15.8	n	n	n	n	n
COc1ccc(-c2csc(NC(=O)CSCc3c(C)noc3C)n2)cc1OC	n	n	n	n	n	n
SMILES	M1 ag parental	CHO-K1 Ca antag	M1 PAM parental	M1 ag	CHRM1 antagonist	M1 PAM
CN(C)CCC(O)(c1ccccc1)c1ccccc1	n	n	n	n	66.6	n
CC(=O)Nc1ccc(Nc2ncnc3c2cnn3-c2cccc(C)c2)cc1	n	n	n	n	n	n
Cn1c2ccccc2c(=O)c2ccc(C#CC3(O)CCCCC3)cc21	n	n	n	n	39	n
COc1ccc(CCNS(=O)(=O)c2ccc3c(c2)CCN3C(=O)CCC(=O)O)cc1OC	18.6	n	n	n	n	n
COCc1ccc(C(=O)N(C)C2CCCN(Cc3ccccc3F)C2)o1 (centres undefined)	n	n	n	n	90	n
COc1cc(CNC(=O)C2CCCC2)cc(OC)c1OC	n	n	n	n	n	26.6
C[C@H](O)[C@@H]1C(=O)N2CCc3c([nH]c4ccccc34)[C@@H]2C[C@@H]1N(C)S(=O)(=O)c1ccccc1	n	n	n	n	n	n
CC(=O)c1cccc(S(=O)(=O)Nc2ccccc2N2CCOCC2)c1	n	n	n	n	n	n
COc1ccc(COC(=O)c2sc3nc4n(c(=O)c3c2C)CCC4)cc1	n	n	n	n	n	n
CN1CCC(=C2c3ccccc3Sc3ccccc32)CC1	n	n	n	n	100	n
CCc1ccc2c(c1)C(=O)C(=O)N2CCS(=O)(=O)c1ccccc1	n	n	n	n	n	n
O=C(C1=NN(c2ccccc2)C(=O)CC1)N1CCc2ccccc2C1	n	n	n	n	n	n
CCOC(=O)N1CCN(C(=O)CSC2=NS(=O)(=O)c3ccccc3N2)CC1	n	n	n	n	n	n
CCN1C(=O)CSc2ccc(C(=O)NCCCN3CCOCC3)cc21	n	n	n	n	n	n
CC1(C)CC(=O)C(C2C3=C(CC(C)(C)CC3=O)Oc3c(Br)cc(Br)cc32)=C(O)C1 (centres undefined)	n	n	n	n	n	n
Cc1ccccc1OCC(=O)NNC(=S)NC(=O)c1ccco1	n	n	n	18	n	n
COCCN(CC(=O)Nc1cccc(C)c1C)C(=O)c1oc2ccccc2c1C	n	n	n	n	n	n
O=C(Cn1cnc2ccccc21)Nc1ccc(C(=O)O)cc1	n	n	n	n	n	n
CC(=O)c1cccc(Nc2ccc(C#N)cc2)c1	n	n	n	n	n	n
Cn1c(=O)c2c(nc(SCCN3CCCCC3)n2Cc2ccccc2)n(C)c1=O	n	n	n	n	39	n
O=C(O)c1cc(Cl)ccc1-c1ccc(/C=C/c2cc(C(F)(F)F)[nH]c(=O)n2)o1	26	n	n	n	n	n
O=C(O)/C=C/C(=O)N1CCN(C(c2ccccc2)c2ccccc2)CC1	n	n	n	n	41.9	n
CN1CCC(n2[nH]c(-c3ccccc3)c(Cc3ccccc3)c2=O)CC1	n	n	n	n	100	n
CCn1c(C)c(C(C)=O)c(N2CCN(c3ccccn3)CC2)nc1=S	n	n	n	n	64.4	n
Cc1ccc(NC(=O)CNC(=O)c2cccc(C)c2)nc1	n	n	n	21.3	n	n

Source: PubChem BioAssay
